Screening data from PubChem.
Shown are actives, neighbours in structure and some others; about 19% of the full set was active somewhere.
DT40 TDP1 CPT: DT40-hTDP1 cell growth loss with CPT. chicken DT40 Tdp1-/-;hTDP1 cells + 20 nM CPT, ATP luminescence, 48 h. Potency, µM (titrated, usually from 46.2 µM), without a hit: at the highest dose activity change, negative = growth inhibition, actives largely listed as inhibitors. 420,000 tested, 12% active. AID 686979; note: potency is the fitted concentration of half-maximal effect; nearly all actives have a fitted effect of over 55% in size
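Cell growth measured by CellTiter-Glo luminescence after a minimum 48 h, 37 C compound exposure with 20 nM CPT in Tdp1-knockout DT40 cells stably expressing hTDP1, seeded 400/well; qHTS titration format.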
HT1080 IDH1KD tx: toxicity to HT-1080 IDH1 knockdown cells (counter line). HT-1080 IDH1 knockdown viability, ATP luminescence, 48 h. Potency, µM (highest dose often 46.1 µM), inactives show at the top dose activity, negative = toxicity, most hits filed as cytotoxic. 360,000 tested, 2% active;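 note: potency is the fitted concentration of half-maximal effect; 0% = DMSO wells and -100% = cell-free medium wells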
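Assay cells: HT-1080 with IDH1 knockdown, 750 per well, RPMI/5% FBS. Exposure: 48 h at 37 °C following 2 h pre-incubation. Read: CellTiter-Glo luminescence; fitted concentration-response, curve class assigned.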
HT1080-NT tox: kills 2HG-producing HT-1080-NT fibrosarcoma cells; HT-1080-NT fibrosarcoma viability, CellTiter-Glo ATP luminescence, 48 h; Potency, µM (highest dose often 46.1 µM), without a hit: at the highest dose activity, negative = less viability, most hits filed as cytotoxic; 360,000 tested, 1.6% active; AID 686970;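 note: NT is the 2HG producing partner of a matched IDH1 knockdown line; potency is the fitted concentration of half-maximal effect; 0% = DMSO-treated cells and -100% = media-only wells without cells; nearly all actives have a fitted effect of over 55% in size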
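HT-1080-NT fibrosarcoma cells (2HG-overproducing), 750 cells/well in RPMI with 5% FBS, dosed after 2 h and incubated 48 h at 37C. CellTiter-Glo luminescence normalized to DMSO and no-cell wells; concentration-response curves fitted and classed.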
TDP1 cell noCPT: qHTS for Inhibitors of human tyrosyl-DNA phosphodiesterase 1 (TDP1): qHTS in cells in absence of CPT; AID 686978, 2013; DT40 Tdp1-/- hTDP1 cells, no CPT, ATP luminescence, 48 h; Potency, µM (series often up to 46.2 µM), without a hit: at the top dose activity change, negative = growth inhibition, actives largely listed as inhibitors; 420,000 tested, 15% active; note: potency is the fitted concentration of half-maximal effect; nearly all actives have a fitted effect of over 55% in size
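No-CPT arm: Tdp1-/-;hTDP1 DT40 cells (400/well) plus compounds, incubated ≥48 hr at 37 °C. Readout CellTiter-Glo luminescence.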
IL-1B inflam inh: inhibitors of inflammasome signaling (IL-1 beta secretion); AID 743279; THP-1 LPS/ATP IL-1B secretion, AlphaLISA, 16 h; hits give low values; activity change, % at 57.5 µM; 360,000 tested, 4.7% active; in the data active = activity change below about -50%; inconclusive = mostly about -30% to -49%
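Secreted IL-1B measured by AlphaLISA bead assay after 16 h compound exposure of THP-1 cells; compounds (final up to 57.5 uM) added 1 h before LPS (250 ng/mL) and ATP (1.25 mM) stimulation; lower signal means less secretion.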
uPA surface inh: cell surface uPA generation inhibition; cell surface uPA generation assay, qHTS; Potency, µM (doses to about 38.3 µM), without a hit: top-dose activity change, negative = inhibition, hits mostly inhibitors; 330,000 tested, 0.31% active; active = well fitted inhibition curve with a large enough effect; inconclusive = small, poorly fitted or top-dose-only effect; inactive = no such curve, though single readings can be large or run the other way; tested in mouse RAW 264.7 cells; note: potency is the fitted concentration of half-maximal effect; nearly all actives have a fitted effect of over 55% in size
* marks the source's active call; other numbers are inactive results; ? = inconclusive; . = no result shown; ! = a repeat was not active; [ ] = remark or other dose. Unless noted, calls come from the whole dose curve; as a rule, active = well fitted curve in the direction sought with a large enough effect; inconclusive = small, poorly fitted or top-dose-only effect, or another doubt; inactive = no such curve, though single readings can be large; an effect the other way counts as inactive or inconclusive. Unless noted, % is set by controls: 0 for no effect and ±100 for the full control effect.

SMILES	DT40 TDP1 CPT	HT1080 IDH1KD tx	HT1080-NT tox	TDP1 cell noCPT	IL-1B inflam inh	uPA surface inh
Cc1c(C(=O)N(Cc2ccc(F)cc2)C2CCS(=O)(=O)C2)oc2ccccc12 (stereo not drawn)	?	-1.6%	3.8%	-28.1%	?	-9.9%
COc1ccc(NC(=O)CSc2ncccc2C(=O)O)cc1OC	4.8%	.	.	-4.5%	.	.
c1ccc(-c2csc3ncnc(N4CCc5ccccc5C4)c23)cc1	?	-5.6%	-9.9%	16.4µM*	0.0	4.5%
COc1ccc(-c2csc3ncnc(N4CCN(c5ccccc5Cl)CC4)c23)cc1	?	?	-1.7%	?	-3.5	4.5%
CCCC[C@@H]1Cc2[nH][nH]c(=O)c2[C@@H](c2ccc(Cl)cc2)O1	-13.9%	1.1%	-19.2%	-20.5%	2.9	.
COC(=O)c1ccccc1-c1ccc(/C=N/Nc2nc(N3CCCC3)nc(N3CCCC3)n2)o1	?	?	?	23.1µM*	-90.7*	-2.4%
C[C@@H]1CN([C@@H](C)CO)C(=O)CCCn2nncc2CO[C@H]1CN(C)Cc1ccc(Cl)c(Cl)c1	-0.6%	6.6%	11.1%	-17.2%	-3.5	.
CC(=O)Nc1ccc(S(=O)(=O)NC2=C(N3CCN(Cc4ccccc4)CC3)C(=O)c3ccccc3C2=O)cc1	10.3µM*	?	?	?	-10.3	-1.8%
O=C(CCC(=O)CCN1CCCCC1)CCN1CCCCC1	13µM*	-7.4%	-4.9%	20.6µM*	-16.4	2.6%
CS(=O)(=O)c1ccc2nc(NC(=O)c3ccco3)sc2c1	?	?	?	?	39.8	10µM*
CCCCOCCCNC(=O)C[C@@H]1C[C@@]2(C(=O)OC)CC(C)(C)CC=C2N(Cc2ccccc2)C1=O	20.6µM*	-11.5%	-22.8%	?	?	.
Cc1ccc(Cn2nnnc2CN2CCC(NC(=O)c3ccc(Br)cc3)CC2)cc1	?	0.1%[9.24 µM]	-3.2%	18.4µM*	-4.5	-7.1%
Cn1c(O)c(N=NC(=O)c2ccccc2O)c2ccccc21	13µM*	?	-8.2%	16.4µM*	-1.6	-5.7%
CSc1cccc(NC(=O)C(c2ccccc2)N2Cc3ccccc3C2=O)c1 (stereo not drawn)	10.4%	.	.	-9.8%	.	.
COc1ccc(N2CCN(Cc3cc(=O)oc4ccc(OC)cc34)CC2)cc1	-17.8%	.	.	-25.2%	.	.
Cc1ccc[n+](CC(=O)Nc2cc(C(F)(F)F)ccc2N2CCOCC2)c1	-2.9%	-0.3%	1.3%	5.4%	?	-2.2%
CCOC(=O)c1c(C)oc2ncnc(NCCc3ccccc3)c12	20.6µM*	.	.	23.1µM*	.	.
COc1ccc(C(=O)CC(=O)C(=O)Nc2cc(C)ccc2C)cc1	-102.7%	?	-24.0%	?	48.6	-0.7%
CS(=O)(=O)c1ccc(Nc2nc(C(N)Cc3ccc(Cl)cc3)cs2)cc1 (stereo not drawn)	11.6µM*	?	14.6µM*	16.4µM*	?	.
COc1nccnc1NS(=O)(=O)c1ccc(N=Cc2c(C)[nH]n(-c3ccccc3)c2=O)cc1	-28.5%	-7.7%	1.1%	?	9.0	1.8%
Cn1cc(C2=C(c3cn(CCCSC(=N)N)c4ccccc34)C(=O)NC2=O)c2ccccc21	0.631µM*	.	.	0.708µM*	.	.
OC[C@@H](O)[C@H](O)[C@H](O)[C@@H](O)CO	-12.7%	.	.	-1.2%	.	.
CC(C)N1CN(c2ccccc2)C(=S)N(c2ccccc2)C1	?	17.8%	9.1%	23.1µM*	11.1	-1.2%
Cc1cccc(S(=O)(=O)c2cn(C)c3cc(N4CCN(c5ccccc5)CC4)c(F)cc3c2=O)c1	4.0%	.	.	-15.1%	.	.
COc1ccccc1NC(=O)NCc1ccccc1F	?	2.8%	4.6%	17.9%	-22.5	-20.1%
SMILES	DT40 TDP1 CPT	HT1080 IDH1KD tx	HT1080-NT tox	TDP1 cell noCPT	IL-1B inflam inh	uPA surface inh
CCOc1ccc(N(C(=O)c2snc(C(N)=O)c2N)C(C)C(=O)NC2CCCCC2)cc1 (stereo not drawn)	-26.5%	-16.0%	-9.2%	-21.8%	?	6.5%
COc1cc2c(cc1OC)n(CC(=O)c1ccc(C)cc1C)c(=O)n1nc(CCn3nc(C)cc3C)nc21	14.1%	.	.	-0.2%	.	.
COc1ccc2cc3c(N)nn(C(=O)c4ccc(F)cc4)c3nc2c1	?	-1.1%	0.0%	10.3µM*	?	-1.3%
COC(=O)C1=C(C)N(Cc2ccco2)C(=O)/C1=C\c1ccc([N+](=O)[O-])cc1	16.4µM*	?	?	?	-102.1*	-6.5%
Cc1cc(N2CCN(C)CC2)nc2ccc(NC(=O)c3ccc(Br)o3)cc12	?	?	?	18.4µM*	-18.6	-2.4%
Cc1csc2c(=O)[nH]cnc12	15.9%	7.8%	1.5%	0.2%	6.6	4.3%
COc1cccc(C(=O)NCC(c2cccnc2)N2CCN(c3ccccc3OC)CC2)c1 (stereo not drawn)	20.6µM*	-15.2%	-1.2%	23.1µM*	32.6	-13.2%
Cc1cc(N/N=C/c2ccc(Cl)cc2)nc(NCc2ccccc2)n1	20.6µM*	-20.7%	-3.8%	8.2µM*	-83.9*	-3.3%
CCOC(=O)N1CCN(C(=O)CNC(=O)c2nn(-c3ccc(OC)c(Cl)c3)c(=O)c3ccccc23)CC1	?	-15.8%	-25.1%	9.2µM*	-24.7	-7.2%
CCOc1ccccc1/C=C(/NC(=O)c1ccccc1)C(=O)N1CCCCC1	?	-0.1%	-2.1%	?	?	-1.1%
COc1ccc(OC)c2c1sc(=NC(=O)C(C)C)n2C	23.1µM*	1.7%	0.7%	?	22.7	-1.8%
COC(=O)c1ccccc1-c1ccc(/C=N/NC(=O)c2cc3ccccc3o2)o1	?	-2.4%	-2.1%	14.6µM*	-13.2	6.4%
CCOc1ccc(C(C(=O)NCC2CCCO2)N(Cc2cccs2)C(=O)c2snc(C(N)=O)c2N)cc1 (stereo not drawn)	23.1µM*	24.6%	-1.6%	9.2µM*	9.1	2.0%
O=C(CNC(=O)c1ccc(Br)o1)NCc1ccc(Cl)cc1	?	-26.1%	-29.2%	-8.9%	3.7	-4.8%
CC1=NN(C(=O)c2cccc(Cn3nc(C)c([N+](=O)[O-])c3C)c2)C(O)(C(F)(F)F)C1 (stereo not drawn)	-11.5%	5.01µM*	7.94µM*	?	15.1	.
